Experimental findings from ChEMBL document CHEMBL3988442, “University of Dundee, Small-Polar-MMV Screening Library” (2021) are described below.

The structures appear in SMILES notation. In all, about 38,000 compounds went through this assay and about 1,200 (3.2%) showed an effect of 50% or more. The median lay at about -58%. For the sample, strong results were picked, then their nearest neighbours and some compounds at random.

For this test, the system named is Plasmodium falciparum. The test can be described thus: Calibr Malaria Delayed Death Assay SOP. In kind it is functional, organism-based. Also on record: scale not given: in the data most compounds retested in dose-response had high values. Particulars: concentration 4.99e-06 (unit not given; other assays of the set use mol/L).
Turning to `CC(Oc1ccc2c(c1)OCO2)C(=O)Nc1ccon1` (stereo not drawn), the “Percent Effect” value is -56.4%.

For `Cc1ccsc1CNCCCOc1ccccn1`, the “Percent Effect” value worked out at 53.78%.

Take `NC(=O)c1cnc2n1CCN(C(=O)c1cccc(Cn3cccn3)c1)C2`: the “Percent Effect” value was -26.24%. `C[C@@H]1CN(S(=O)(=O)c2ccc(F)cc2Cl)C[C@]1(C)O`: the “Percent Effect” value came out at -40.08%. In the case of `O=C(Cn1nc(C(F)(F)F)c(Br)c1C1CC1)N1CCOCC1`, the “Percent Effect” value is listed as -21.49%. Next, `CCc1ccc(NC(=O)N2C[C@H]3C[C@H](C(=O)NC(C)C)[C@@H](C2)O3)cc1`: 25.32%; `Fc1cnc(N2CC3(CCN(Cc4ccsc4)C3)C2)nc1.O=C(O)C(F)(F)F`: -1.441%; `CCOCC1CN(C(=O)c2cccc(C)n2)Cc2cnn(C)c21` (stereo not drawn): -41.72%. For the compound `CCOC(C)C(=O)N1CCN(S(C)(=O)=O)CC1` (stereo not drawn), the “Percent Effect” value is on record as -95.85%. Turning to `CCCc1nc(N2CCCC(CCOC)C2)c2cnn(C)c2n1` (stereo not drawn), the “Percent Effect” value was -84.44%. The result for `CCNc1ccnc(NC2CCN(CC(N)=O)CC2)n1` reads -56.83%; that for `CC(O)CN1CCc2onc(-c3ccccc3F)c2C1` (stereo not drawn), -120.6%; that for `Cc1cccc(NC(=O)N2CC(C(=O)NC(C)C)C3(CCOCC3)C2)c1` (stereo not drawn), -4.046%. With `O=C(c1c[nH]c2ncccc12)N(Cc1ccco1)C1CCCC1`, the “Percent Effect” value is recorded as 86.68%. As to `O=C(O)c1cc(-c2ccn(CC3CC3)n2)n2ccccc12`, the “Percent Effect” value was -79.58%. The result for `CN1CCN(c2ccc(Br)cc2NC(=O)c2ccco2)CC1` reads 52.34%; that for `COc1ccccc1C1(CNc2ncc(S(N)(=O)=O)s2)CC1`, -83.98%. `CN(C)c1ccc(C(=O)N2CCN(Cc3cscn3)CC2)cc1F`: the “Percent Effect” value is listed as -147.3%. For the compound `CO[C@H]1CCN(c2nnc(C)s2)C[C@@H]1Cc1ccccc1.O=C(O)C(F)(F)F`, the “Percent Effect” value is listed as -43.17%. As for `COc1ccc(CNC(C)c2ccc(Cl)cc2)c(OC)c1OC` (stereo not drawn), the “Percent Effect” value was found to be 80.38%.

`Cc1nc(CNc2nc(-c3ccco3)nc3c2CCNCC3)n[nH]1`: the “Percent Effect” value is listed as -85.54%. Turning to `C[C@@H]1CN(Cc2c[nH]c(CC3CCCC3)n2)CC[C@]1(C)O`, the “Percent Effect” value is recorded as -135.8%. With `COc1ccc(CN2CC[C@@H](O)[C@@H]2Cc2ccccc2)cc1.O=C(O)C(F)(F)F`, the “Percent Effect” value was 80.27%.

As for `CC(Cc1ccccc1F)C(=O)Nc1cccc(OCC(N)=O)c1` (stereo not drawn), the “Percent Effect” value is on record as -53.66%. Turning to `CN(Cc1cccnc1)CC1CC12CCN(c1nncs1)CC2.O=C(O)C(F)(F)F.O=C(O)C(F)(F)F.O=C(O)C(F)(F)F` (stereo not drawn), the “Percent Effect” value is reported as -14.98%. With `Cc1sc(NS(=O)(=O)c2ccccc2)nc1C(=O)NC1CC1`, the “Percent Effect” value is listed as -59.95%.

As to `Cc1ccc(C(CNCc2cccnc2)N2CCOCC2)s1` (stereo not drawn), the “Percent Effect” value is listed as -2.804%. The result for `O=C(NCC1CCN(CCc2ccccc2)C1)c1cc(Cl)c[nH]1` (stereo not drawn) reads 64.57%; that for `NC(=O)CNC1(c2ccc(Cl)cc2)CCCC1`, -116.4%; that for `Nc1cc(-c2ccc(C(=O)O)cc2O)c2cc[nH]c2n1`, -36.07%. With `COc1cccc([C@@H]2CCN(Cc3cccc(C)n3)C[C@H]2O)c1`, the “Percent Effect” value is -31.33%. Turning to `Cc1noc(C(C)NC(=O)[C@@H](C)NC(=O)OC(C)(C)C)n1` (stereo partly drawn), the “Percent Effect” value was -163.7%. Take `Cn1cc(CC(=O)N2CCC(Nc3cccnn3)CC2)c2ccccc21`: the “Percent Effect” value was -27.56%. For the compound `O=C(NC1CCNC1)C1(N2CCCCC2)Cc2ccccc2C1` (stereo not drawn), the “Percent Effect” value is reported as 33.42%.

On to `Cc1cc(OC(F)F)c(C(=O)N2CCC(N(C)C)CC2)s1`, for which the “Percent Effect” value was -15.44%. Next, `c1cnc(N2CCCC(c3n[nH]c4ncccc34)C2)nc1` (stereo not drawn): -55.39%; `Cc1cc(C)cc(NC(=O)c2cnc(N3CCN(C)CC3)nc2C)c1`: -105.5%; `Cc1ccc(-c2nc(CNS(=O)(=O)N(C)C)[nH]c2-c2ccccn2)cc1`: -8.879%. With `Cc1cnc(NC(=O)CSC2CCc3ccccc3NC2=O)s1` (stereo not drawn), the “Percent Effect” value is reported as -9.765%.

`CC(C)OCCC(=O)NCC(c1c(F)cccc1F)N(C)C` (stereo not drawn): the “Percent Effect” value is listed as -18.53%.

`CCCC1SCCN1C(=O)c1ccc(-n2ncc(C#N)c2N)cc1` (stereo not drawn): the “Percent Effect” value is -3.634%.

For `Cn1ccnc1CN1CCc2ncnc(N3CCCC(C#N)C3)c2CC1` (stereo not drawn), the “Percent Effect” value is on record as -81.1%. Turning to `CN(C)C(=O)CN1CCO[C@H]2CN(Cc3cccc(F)c3)C[C@H]21`, the “Percent Effect” value is recorded as -27.48%.

For the compound `CNc1nc2c(s1)C(c1cccc(F)c1F)CC(=O)N2` (stereo not drawn), the “Percent Effect” value was -75.94%.

Take `CN(C)C(=O)N1CCC2(CCCN(c3ncccn3)C2)C1.O=C(O)C(F)(F)F` (stereo not drawn): the “Percent Effect” value is -156.2%. In the case of `CN1[C@H](CN2CCCC2)C[C@@H]2CN(C(=O)Cc3cccs3)CC[C@@H]21.O=C(O)C(F)(F)F.O=C(O)C(F)(F)F`, the “Percent Effect” value is recorded as -31.64%.

Consider `COCCN1CCC2(CC1)CC(N1CCOCC1)c1cc(C)ccc12.O=C(O)C(F)(F)F.O=C(O)C(F)(F)F` (stereo not drawn), for which the “Percent Effect” value is on record as -78.91%. The result for `COC1CCN(CCNC(=O)NC(C)c2cccc(Cl)c2)CC1` (stereo not drawn) reads 23.1%.

Take `CC(=O)N1CCC(C(=O)NCc2ncc(-c3ccccc3)o2)CC1`: the “Percent Effect” value came out at -123.2%. On to `COCCCN(C)C1CCCN(Cc2noc(C3CC3)n2)C1` (stereo not drawn), for which the “Percent Effect” value was -38.52%. For the compound `O=C(COCC1CC1)Nc1ncccc1I`, the “Percent Effect” value is -99.18%. For the compound `CN1CCN(C[C@H]2CC[C@@H](Cc3ccc(CN4CCCC4)cc3)O2)CC1`, the “Percent Effect” value was 35.77%.

For the compound `CCc1oc(C(=O)N[C@@H]2c3ccccc3C[C@@H]2O)cc1CN1CCCC1`, the “Percent Effect” value is -27.56%.

In the case of `CC1CN(CC(=O)NCc2ccc(F)cc2)CCN1c1nccs1` (stereo not drawn), the “Percent Effect” value was -59.43%. Next, `O=C(O)[C@@H]1CN(C(=O)c2ccc(F)c(F)c2)C[C@H]1c1cccc(F)c1`: -108.3%. For `COc1ccc(CC(=O)Nc2ccc3ncn(C)c(=O)c3c2)cc1`, the “Percent Effect” value is on record as -105.2%.

Regarding `Cc1ccc(SC2CCCC2)c(C(=O)NCc2n[nH]c(=O)[nH]2)c1`, the “Percent Effect” value is given as -25.99%. For the compound `COC(=O)CCC(=O)NCc1cccnc1N1CCc2ccccc2C1`, the “Percent Effect” value came to 58.06%.

As for `COc1ncc(C2(O)CCN(Cc3cccc(F)c3F)CC2)c(OC)n1.Cl`, the “Percent Effect” value is on record as -65.3%. As to `CCSc1nnc([C@@H](N)CC(C)C)o1.Cl`, the “Percent Effect” value is -105.7%. For `Cc1ccc(C(=O)Cc2c(Cl)nc3n(C)c(=O)n(C)c(=O)n23)cc1`, the “Percent Effect” value was -11.12%.

For the compound `CC(C)Nc1nc2c(c(NC3CC3)n1)CCN(Cc1nccn1C)CC2.O=C(O)C(F)(F)F`, the “Percent Effect” value stood at 75.38%. Regarding `Cc1[nH]c2ccccc2c1-c1ccnc(N[C@@H](CO)C(C)C)n1`, the “Percent Effect” value is recorded as -14.55%.
